Experimental findings from ChEMBL document CHEMBL4513216, “Probing the Open Global Health Chemical Diversity Library for Multistage-Active Starting Points for Next-Generation Antimalarials” (ACS Infect Dis, 2020) are described below.

SMILES strings stand for the structures. Screen size: about 69,000 compounds; about 8,600 (12%) showed an effect of 50% or more. The entries come from a sample that favours strong results as a whole.

This assay deals with Plasmodium berghei. Briefly: Screen against P. berghei liver stage (PbLuc), transformed with Luciferase, at 10uM. Particulars: tested at 10 uM. The assay is classed as functional, HepG2.
In the case of `CSCc1cc(C(=O)NC2(C#N)CC2)ccc1F`, the INHIBITION is recorded as 32.3%.
Next, `CCC(=O)Nc1cccc(OCC(=O)N2CC=CC2C(C)C)c1` (stereo not given): -16.6%; `COc1cccc(S(=O)(=O)CCN2CCn3c(C)nnc3C2)c1`: -17%; `CCN(CC)Cc1cnc2n1CCN(Cc1c(C)noc1C)CC2`: 27.5%.
Next, `c1ccc(N2CCCC3(COCCN(c4nccs4)C3)C2)nc1` (stereo not given): 68.5%.
Take `Cc1n[nH]c(C)c1C1CCCN1C(=O)NC(C)(C)C` (stereo not given): the INHIBITION worked out at 31.1%.
Take `CC(=O)Nc1nc(C(=O)N2CCCC2c2noc(C(C)C)n2)cs1` (stereo not given): the INHIBITION amounted to 40.9%.
Next, `Cc1noc(C)c1CN1CCC2(CCN(Cc3cccc(F)c3)CC2)C1`: 60.2%.
On to `CCCc1cc(=O)n(CC(N)=O)c(-n2nc(C)cc2C)n1`, for which the INHIBITION was 81.3%.
As for `Cc1nc(-c2ccsc2)ccc1C(=O)NCCC(=O)N1CCCC1`, the INHIBITION is recorded as 49.6%.
In the case of `CCc1nnc(CN2CCCC(Cn3nc(C)nc3C)C2)o1` (stereo not given) it was 44.9%.
In the case of `COc1cccc(CN(C)C(=O)NCc2c(C)cc(C)[nH]c2=O)c1` it was 22.3%.
`CN(C)C(C)(C)CNCc1c[nH]nc1-c1cc2ccccc2o1`: the INHIBITION is reported as 36.9%.
Regarding `Cc1cccc2c1nc1n2[C@@H](CNC2CCCCC2)COC1`, the INHIBITION stood at 51%.
With `O=C(c1ccc(Cl)s1)N1CCCn2nc(CN3CC[C@H](F)C3)cc2C1`, the INHIBITION was 45%.
In the case of `OCCn1cc(CN2CCN(CCOc3cccc(F)c3)CC2)cn1` it was 33.95%.
In the case of `Cc1ccc(NC2CCN(C(=O)Cc3c(C)nn(C)c3C)CC2)nn1` it was -3.547%.
Next, `O=C(c1ccc(N2CCCC2)nc1)N1CCCC(c2nccs2)C1` (stereo not given): 17.2%; `CC1(C)O[C@@](C)([C@H]2CC3(CCN(c4cnccn4)CC3)CO2)CC[C@@H]1O`: 30.55%.
Regarding `N#Cc1ccc(NC2CCN(Cc3ccccn3)CC2)c(F)c1`, the INHIBITION is listed as -5.78%.
Turning to `Fc1ccc(NC2CCCN(Cc3ccncc3)C2)cc1` (stereo not given), the INHIBITION stood at -10.6%.
Next, `O=C1N(Cc2ccc(F)c(F)c2)CCCC1(O)CNCC1CCCCC1` (stereo not given): 68.8%.
On to `Cc1cc(NCCSc2nccn2C)n2ncnc2n1`, for which the INHIBITION worked out at 18.2%.
For `CC(=O)c1ccc(N2CCCC(CO)(CCc3ccccc3)C2)nc1` (stereo not given), the INHIBITION turned out to be 43.7%.
Consider `Cc1cc(NC(=O)C2CCN(c3nnc(C)c(C)c3C#N)CC2)no1`, for which the INHIBITION is 19.4%.
Consider `Cc1noc(C)c1CC(=O)N1CCC(Nc2cccnn2)CC1`, for which the INHIBITION is 17.883%.
With `O=C(N[C@@H]1CN(Cc2cccc(F)c2)C[C@H]1O)c1cscn1`, the INHIBITION is 47.1%.
On to `CC(C)N(C)S(=O)(=O)NCc1cccnc1N(C)C`, for which the INHIBITION worked out at 55%.
`CC(=O)Nc1nc(C2CCN(CC(N)=O)CC2)cs1`: the INHIBITION was determined as 63.7%.
Regarding `CS(=O)(=O)N1CCC(NC(=O)COc2ccccc2Cl)CC1`, the INHIBITION was determined as -19.9%.
In the case of `OC(COCc1ccccc1)CN1CC(n2cccn2)C1` (stereo not given) it was 39.6%.
Turning to `CCN1C[C@H]2CCN(c3ncccn3)CC[C@H]2S1(=O)=O`, the INHIBITION is -41.6%.
Next, `CC(CN(C)C)Nc1nc(O)cc(Cc2ccccc2F)n1` (stereo not given): 39.3%; `Cc1csc2ncc(-c3ccnc(NC4CCOCC4)n3)c(=O)n12`: -9.27%.
Next, `Cc1ccnc(CC(C)N(C)Cc2ccc3c(c2)OCCO3)c1` (stereo not given): 8.11%; `COc1ccc(CCC2CCCN(C(=O)c3cnc(N)nc3C)C2)cc1` (stereo not given): 34.9%; `Cc1cc(NC2CCN(c3ccc(F)cc3)CC2)n2nc(C)cc2n1`: 8.07%.
`CCc1nc(CN(C)C2CCN(Cc3cnc(C)cn3)C2)no1` (stereo not given): the INHIBITION turned out to be 67.5%.
On to `CN1CCCC(c2cccc(-c3cccc(C(F)(F)F)c3)n2)C1` (stereo not given), for which the INHIBITION stood at 45.2%.
In the case of `COc1ccc([C@@H]2CN(Cc3cccnc3N)C[C@H]2N(C)C)cc1` it was 30.3%; in that of `CCc1cnc(N)nc1N1CCCC2(CCOCC2)C1`, -3.77%.
In the case of `COc1cccc(C2CCCN2Cc2nnnn2C2CC2)c1` (stereo not given) it was 51.6%; in that of `CCn1nc(C)c(C(=O)NCc2csc(C3CC3)n2)c1C`, 76.3%.
In the case of `Cc1ccc(C#N)cc1NC(=O)NC1CCCN(c2ncccn2)C1` (stereo not given) it was 42%; in that of `Cc1noc(C(C)C)c1C(=O)NCc1cccc(N(C)C)c1`, 6.14%.
Turning to `Cc1cc(C)nc(N2CCC(C(=O)Nc3ncc[nH]3)CC2)n1`, the INHIBITION is 47.9%.
Next, `CNc1ncc(CN(C)c2nc(C3CCCC3)nc3c2cnn3C)cn1`: 24.7%; `COC(=O)CC1CSCCN1C(=O)CCc1c(C)nn(C)c1C` (stereo not given): 19.8%.
In the case of `FC(F)(F)C1CN(Cc2cnc3c(-c4ccccc4)cnn3c2)CCO1` (stereo not given) it was 25.9%; in that of `CC(C)c1nc(CNc2ccc(N3CCC(CO)CC3)cn2)cs1`, 13%.
